# Laboratory results published in PubChem BioAssay AID590 (National Center for Advancing Translational Sciences (NCATS), 2007).
# In all, about 59,000 compounds went through this assay and about 6,500 (11%) were called active. Another 15% or so got no clear call; they are omitted. Cut-off read from the data, not from the text of the source: active = max dye-equivalent concentration above about 10 nM; inconclusive = mostly about 1.1 nM to 9.6 nM; inactive = weaker than that. Shown is part of a subset that was picked to be rich in actives.
# Assay: qHTS Assay for Spectroscopic Profiling in A350 Spectral Region
# Conditions: Compound autofluorescence, 340/450 nm, Alexa 350 dye-equivalents; stronger effect = higher value
# From the text: NIH Molecular Libraries Screening Centers Network [MLSCN]
# NIH Chemical Genomics Center [NCGC]
# Occasionally, the artifactual effect may originate from the compounds own spectral or other biophysical properties which generally tend to track its assay concentration. Pre-screening/profiling the library with respect to the compounds spectral properties should help one exclude false positives early on. While the most informative fluorescent profiling data set is obtained by performing a full excitation and emission scan of each well by using a monochromator-based plate reader, such an approach is practical only on a very limited scale as scanning each well requires long time. An alternative approach, applied here, is to perform plate reader scans using selected excitation and emission wavelength pairs to generate a multidimensional relational database that correlates compound concentration and the respective relative fluorescence intensity at a given wavelength set. A standard curve of Alexa 350 (A 350) present on each plate as six-point concentration series, was used to compute a normalized fluorescence response, termed dye-equivalent concentration, for each compound at each concentration.
# NCGC Assay Protocol Summary:
# 100 mM Tris buffer, pH 8.0
# The wells in columns 1 through 4 of a Kalypsys polypropylene 1536-well compound plate were filled with standard solutions of fluorophore corresponding to the spectral region of interest. Solutions of A 350 were placed in the following wells: I1, J1: 3 mM, I2, J2: 300 uM, I3, J3: 30 uM, I4, J4: zero (DMSO), K1, L1: 3 uM, K2, L2: […], K3, L3: 300 nM, K4, L4: zero (DMSO).
# Six uL of buffer were dispensed to 1536-well Greiner black plates. Compounds and dye standards (23 nL) were transferred via Kalypsys PinTool. The plates were incubated for 15 min at room temperature, and then read on ViewLux (Perkin-Elmer) High-throughput CCD imager using 340 nm and 450 nm excitation and emission filter set.
# Keywords: NIH Roadmap, MLSCN, MLI, MLSMR, qHTS, NCGC, A350, A-350, Fluorescent Profiling.
row,SMILES,max dye-equivalent concentration
1,O=c1c2cc3c(=O)n(CC4CCCO4)c(=O)c3cc2c(=O)n1CC1CCCO1 (stereo unspecified),inactive
2,O=c1cc(CSc2ccc(Cl)cc2)nc(N2CCOCC2)[nH]1,inactive
3,CC(=O)c1cc(C#N)c(SCC(=O)C(C)(C)C)nc1C,inactive
4,O=C(CC1OC(=O)c2ccccc21)NC1CCCCC1 (stereo unspecified),inactive
5,COc1ccc(NC(=O)N2CC3(CCN(C(C)=O)CC3)C2)cc1,inactive
6,Cc1cc2nc(-c3ccc(NC(=O)c4cccnc4)cc3)oc2cc1C,90 nM (active)
7,COc1ccc(CNc2ncncc2-c2ccccc2OC)c(OC)c1,inactive
8,Cc1ccc(S(=O)(=O)c2c(N)n(C)c3nc4ccccc4nc23)cc1,3600 nM (active)
9,O=C1c2oc3ccc(Br)cc3c(=O)c2C(c2cccc(F)c2)N1CCO (stereo unspecified),inactive
10,COc1ccccc1N=C1SC(C)CN1C(=O)C1CCC1 (stereo unspecified),inactive
11,CCOC(=O)N1CCC(NC(=O)C(C)n2c3ccccc3c3cnn(C)c(=O)c32)CC1 (stereo unspecified),inactive
12,CCCOc1ccc(/C(O)=C2/C(=O)C(=O)N(CCN(C)C)C2c2ccc(OC)c(OC)c2)cc1 (stereo unspecified),inactive
13,CCCOC(=O)Cc1c(O)c2ccccc2[nH]c1=O,inactive
14,C=C(Br)CN1CCN(CC(=C)Br)CC1,inactive
15,COc1ccc(N2CCN(C(=O)CSc3nnc4ncccn34)CC2)cc1,inactive
16,CCN(CC)S(=O)(=O)c1cccc(C(=O)NCC(=O)OCC(=O)NCc2ccccc2)c1,inactive
17,Cc1nnc(C)n1/N=C/c1ccc(C(C)C)cc1,inactive
18,O=C(Cn1nnc(-c2ccccc2)n1)NCc1ccc2c(c1)OCO2,inactive
19,CC(=O)c1c(C)n(-c2ccc(N(C)C)cc2)c2ccc(OCC(N)=O)cc12,inactive
20,COc1ccc(C2C(C(=O)N3CCN(c4ccc(OC)cc4)CC3)c3ccccc3C(=O)N2C)cc1 (stereo unspecified),inactive
21,COc1cc(Cl)c(C)cc1NC(=O)CSc1nnc(-c2cccnc2)n1Cc1ccco1,inactive
22,COc1cccc(-c2nc(S(=O)(=O)c3ccccc3)c(N3CCOCC3)o2)c1,inactive
23,CC(C)C(C(=O)NC1CCCCC1)N(CC1CCCO1)C(=O)CNS(=O)(=O)c1ccc(F)cc1 (stereo unspecified),inactive
24,COc1cc(OC)cc(C(=O)Nc2ccc(-c3nc4ccccc4o3)c(O)c2)c1,310 nM (active)

row,SMILES,max dye-equivalent concentration
1,COc1ccc(OC)c(CNC(=O)C2CCCN(c3nc4ccccc4o3)C2)c1 (stereo unspecified),inactive
2,CCOC(=O)c1csc(NC(=O)c2ccc(S(=O)(=O)N3CCCC3)cc2)n1,inactive
3,Cc1cc(C)n(-c2nc(SCC(=O)N3CCCC3)c3c4c(sc3n2)CCCC4)n1,inactive
4,Cn1c(=O)c2c(nc(N3CCCCCC3)n2CC(=O)c2ccc(Br)cc2)n(C)c1=O,inactive
5,CCOC(=O)c1cc2n(c1C)-c1ccccc1C2=O,inactive
6,Cc1csc(NC(=O)NC2(C(F)(F)F)Oc3ccccc3O2)n1,100 nM (active)
7,CCN1CCN(c2ncnc3c2oc2nc(C)c4c(c23)CC(C)(C)OC4)CC1,inactive
8,O=C(CCn1c(=S)[nH]c2ccccc2c1=O)NCCCN1CCCC1=O,inactive
9,Cc1ccc(-c2ccc(=O)n(CC(=O)NCCCN3CCCCC3)n2)cc1,inactive
10,CC(=O)c1ccc(NC(=O)N[C@@H](Cc2ccccc2)C(=O)O)cc1,inactive
11,CC(N)=NCc1cccc(CN)c1,inactive
12,COc1ccccc1-c1nc(N2CCN(C)CC2)c2ccccc2n1,inactive
13,CCCCC(=O)Nc1ccc(C(=O)NCCCn2ccnc2)cc1,inactive
14,O=C(Nc1c(-c2ccccc2)nc2c(Br)cc(Br)cn12)c1ccco1,inactive
15,CCOC(=O)c1ccc(COC(=O)c2cc(=O)[nH]c3ccccc23)o1,40 nM (active)
16,Cc1cnc(CNc2ncncc2-c2ccccc2Cl)cn1,inactive
17,Cc1noc(C)c1CSc1nnc2ccc3ccccc3n12,inactive
18,O=C(c1csnn1)N1CCC2(CCN(Cc3nccs3)CC2)CC1,inactive
19,Cc1c(C)c2c(c(C)c1O)CC[C@@](C)(CN1CCN(c3cc(N4CCCC4)nc(N4CCCC4)n3)CC1)O2,11 nM (active)
20,Cc1cccc(-c2noc(-c3ccc(F)cc3)n2)c1,inactive
21,Cc1noc(C)c1C(=O)Nc1ccccn1,inactive
22,COc1ccc(CN(C(=O)c2cccs2)c2nccs2)cc1OC,inactive
23,COc1ccccc1N1CCN(C(=O)c2cc(-c3ccc(Cl)c(Cl)c3)on2)CC1,inactive
24,COCCn1c(=O)c(-c2cccs2)nc2cncnc21,89 nM (active)

row,SMILES,max dye-equivalent concentration
1,Cc1ccnc(NC(=O)c2ccc(NC(=O)c3ccco3)cc2)c1,inactive
2,COc1ccccc1-n1nnnc1S(=O)(=O)Cc1ccc(Cl)cc1,inactive
3,Cc1cccc(OCc2nnc(SCn3nnc4ccccc4c3=O)o2)c1,inactive
4,Cc1c(C(=O)OCC(=O)N(CCC#N)c2ccccc2)oc2c1ccc1ccccc12,14 nM (active)
5,O=C1C2(c3ccccc3)CN(CCCO)CC1(c1ccccc1)CN(CCCO)C2,inactive
6,CN1CCc2c(sc3c2c(NCc2ccco2)nc2nnnn23)C1,530 nM (active)
7,O=C(Nc1ccc(-c2nnc(-c3ccccc3)o2)cc1)c1ccc(Br)o1,68 nM (active)
8,CCc1nc(Nc2ccc3nccnc3c2)c2oc3ccccc3c2n1,82 nM (active)
9,Cn1c(C(=O)NCCN2CCc3ccccc3C2)cc2c(=O)[nH]c3ccccc3c21,inactive
10,CC(=O)Nc1ccc(-c2cn3cccnc3n2)cc1,6300 nM (active)
11,N#CNC1=NCN(CCc2ccccc2)CN1,inactive
12,CCc1nc(C)cn1S(=O)(=O)c1cc(OC)c(C)cc1C,inactive
13,Cc1ccc(S(=O)(=O)N2CCCC2CO)cc1 (stereo unspecified),inactive
14,CCOc1ccc2c(c1)cc(CN(C(=O)CC)C1CCCCC1)c1nnnn12,inactive
15,CCN(CC)S(=O)(=O)c1cccc(C(=O)Nc2cc(C)nn2-c2nc(C)cc(C)n2)c1,inactive
16,O=c1[nH]c(=O)c2nc3ccccc3nc2[nH]1,200 nM (active)
17,S=c1[nH]nc(SCc2ccccc2Cl)c2[nH]cnc12,inactive
18,Cc1ccc(C(=O)NCC(=O)O)cc1S(=O)(=O)N1CCCCC1,inactive
19,Cn1nnc(NC(=O)CSc2ncn[nH]2)n1,inactive
20,CCc1ccc(-c2nnn(Cc3nn[nH]n3)n2)cc1,inactive
21,c1cncc(CNc2ccnc(-c3ccc4c(c3)OCO4)n2)c1,15 nM (active)
22,CC1=C(C(=O)OC2CCCCC2)C(c2cccnc2)n2ncnc2N1 (stereo unspecified),inactive
23,COc1ccc(N2CCN(C(=O)CSc3ncnc4c3cnn4-c3ccc(OC)cc3)CC2)cc1,inactive
